# Assay outcomes deposited in PubChem by National Center for Advancing Translational Sciences (NCATS).
# PNC assembly inh – blocks assembly of the perinucleolar compartment | PC3M PTB-GFP, PNC prevalence imaging, 16 h; stronger effect = lower value | activity change (PNC), negative = inhibition, % at 10 µM | 140,000 compounds, 3.1% hits;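 active means readout at or below -70, meaning at least 70% loss of cells showing the perinucleolar compartment, a nuclear body marking cancer cells; inconclusive means readout between -30 and a set limit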;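 further: plate controls were DMSO wells for no effect and camptothecin positive control wells for full effect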
#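 Compounds are pinned in duplicate onto adhered PC3M cells stably expressing GFP-tagged PTB and incubated 16 h at 37 C. Cells are then fixed, nuclei stained with Hoechst, and PNC-positive cells counted.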
# KinaseGlo FLuc – Kinase-Glo luciferase inhibition (counter-screen); Q27757; 200,000 compounds, 0.28% hits; Potency, µM (top dose mostly 38.3 µM), without a hit: at the top dose activity change, negative = inhibition, usual class: inhibitors; Kinase-Glo luciferase, ATP luminescence, 8 min; active means well fitted inhibition curve with a large enough effect; inconclusive means small, poorly fitted or top-dose-only effect; further: potency means the concentration at half of the fitted maximal effect; nearly all actives have a fitted effect of over 60% in size
#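 Substrate mix (final 50 mM imidazole pH 7.2, 50 mM KCl, 7 mM MgCl2, 10 uM ATP, 0.01% Tween 20, 0.05% BSA) plus pin-tool compound, then Kinase-Glo detection mix; 8 min ambient, luminescence read.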
# Lamin A splicing – changes lamin A minigene splicing in HeLa cells; HeLa LMNA splicing GFP/RFP minigene ratio, 48 h; Potency, µM (highest dose often 46.1 µM), for inactives: at the top dose ratio change, negative = inhibition, hits mostly inhibitors; 200,000 compounds, 0.01% hits; AID 1487; active means well fitted inhibition curve with a large enough effect in the signal ratio, with a control signal flat, not every such curve was filed as active; inconclusive means small, poorly fitted or top-dose-only effect, or effect the other way, or a change in a side signal; the % refers to the signal ratio; further: potency means the concentration at half of the fitted maximal effect
#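 Read-out is the ratio of GFP to DsRed2 object intensity, acquired by 488 nm laser-scanning cytometry on HeLa lamin A-EGFP minigene reporter cells. Compound incubation 48 hrs at 37 °C in Opti-MEM with 2% FBS; DMSO 0.5% final.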
# ALDH1A1 block – blocks purified human ALDH1A1 activity; P00352; Purified ALDH1A1, NADH fluorescence, propionaldehyde substrate; Potency, µM (series often up to 75.3 µM), for the others: at the highest dose activity, negative = inhibition, actives largely listed as inhibitors; 220,000 compounds, 7.3% hits;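 further: potency means the concentration at half of the fitted maximal effect; plate controls were no enzyme wells and a reference inhibitor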
# Target sequence (P00352 whole entry, looked up): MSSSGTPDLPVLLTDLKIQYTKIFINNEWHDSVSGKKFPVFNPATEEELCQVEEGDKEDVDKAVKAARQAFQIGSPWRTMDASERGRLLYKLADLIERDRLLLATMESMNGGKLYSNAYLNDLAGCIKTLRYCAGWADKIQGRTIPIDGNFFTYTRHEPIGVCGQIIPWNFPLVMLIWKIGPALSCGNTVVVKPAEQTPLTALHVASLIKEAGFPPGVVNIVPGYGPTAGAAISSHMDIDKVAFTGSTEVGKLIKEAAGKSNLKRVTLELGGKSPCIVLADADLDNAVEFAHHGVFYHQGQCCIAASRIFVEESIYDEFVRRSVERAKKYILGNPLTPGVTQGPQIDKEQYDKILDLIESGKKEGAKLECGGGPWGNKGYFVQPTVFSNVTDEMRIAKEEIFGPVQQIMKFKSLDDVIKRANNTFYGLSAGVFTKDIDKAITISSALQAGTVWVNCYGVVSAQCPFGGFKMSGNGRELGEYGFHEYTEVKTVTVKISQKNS
# HPGD block – inhibitors of human 15-hydroxyprostaglandin dehydrogenase (HPGD); purified HPGD, NADH fluorescence kinetic, PGE2 substrate; Potency, µM, for inactives: at the top dose activity change, negative = inhibition, hits mostly inhibitors; 150,000 compounds, 4.3% hits; AID 894; further: potency means the concentration at half of the fitted maximal effect
#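 NADH formation kinetics: reaction with 30 uM PGE2 and 1 mM NAD+ (final), 20 nM enzyme, Tris-HCl pH 8 with Tween 20, after 15 min compound preincubation at room temperature. Fluorescence change, last versus first of five reads.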
# * = called active by the depositor; ? = inconclusive; . = not tested or not shown; [ ] = remark or other dose. In the library only some 10% were active in any assay of this set; here they are far more common. Unless noted, the call rests on the fitted dose curve; in most records, active means well fitted inhibition curve with a large enough effect (not every such curve was filed as active); inconclusive means small, poorly fitted or top-dose-only effect, or another doubt; inactive means no such curve, though single readings can be large or run the other way. Unless noted, on the % scale 0 is the no-effect control and ±100 the full control effect.
SMILES,PNC assembly inh,KinaseGlo FLuc,Lamin A splicing,ALDH1A1 block,HPGD block
COc1cc(SC#N)ccc1N=Cc1c(C)[nH]n(-c2ccc(C)c(C)c2)c1=O,-3,?,?,0.28µM*,-15%
CCc1cccc(C)c1NC(=S)NCC1CCN(c2ccc(OC)cc2)C1 (centres undefined),.,14%,.,10µM*,.
S=c1[nH]nc(-c2ccc(Br)o2)n1Cc1ccccc1,-11,0%,?,1.4µM*,28µM*
CC(=N/O)/C(C)=N\NC(=O)c1ccccn1,.,?,-7%[9.22 µM],12%,.
Cc1ccccc1S(=O)(=O)Cc1ccc(C(=O)NC(C)c2ccc3c(c2)OCCO3)o1 (centres undefined),1,0%,-7%,14µM*,-20%
Cn1cccc1C(=O)N1CCC2(CCCN(Cc3ccc(C#N)cc3)C2)CC1,.,-1%,.,-14%,-2%
CCCNC(=O)c1ccc(SC)cc1OC,?,-5%,-4%,?,25µM*
Cc1ccc(CNC(=O)COCc2cc(-c3cccs3)on2)cc1,.,.,4%[46 µM],.,.
CC(=O)c1ccc(NC(=S)Nc2cccc(S(=O)(=O)Nc3c(C)n(C)n(-c4ccccc4)c3=O)c2)cc1,.,0%,1%[46 µM],25µM*,.
COC(=O)N1C2=C(c3ccccc3[C@@H]1CC(=O)Nc1ccc(Br)cc1)[C@@H]1C(=O)N(c3ccccc3)C(=O)[C@@H]1[C@H](C)C2,.,-4%[7.66 µM],-13%[9.22 µM],?,-13%
CCOC(=O)c1c(S(=O)(=O)N2CCCC(C(=O)N3CCN(c4ccccc4)CC3)C2)c(C)n(C)c1C (centres undefined),.,.,2%[46 µM],.,.
CC(C)CC(=O)NC(=S)Nc1ccccc1C(F)(F)F,8,3%,-15%,18µM*,?
Cc1ccccc1CNC(=O)CN1CCSc2ccccc21,.,.,5%[46 µM],.,.
Cn1cccc1-c1cc(C(=O)N2CCc3c([nH]c4ccccc34)C2c2ccccn2)[nH]n1 (centres undefined),.,0%,.,13µM*,.
Cc1nc(N2CCOCC2)c2nc(-c3ccccc3)n(CC3CCN(C)CC3)c2n1,.,-4%,.,?,?
Cc1cccc2cc(CN(CCN(C)C)C(=S)Nc3ccccc3)c(=O)[nH]c12,-99*,3%,-15%,?,-4%
C/C=C/Cn1c(SCc2ccccc2)nc2c1c(=O)[nH]c(=O)n2C,-4,6%,10%,14µM*,20µM*
CCCn1c(C(O)c2ccc3c(c2)OCO3)nc2ccccc21 (centres undefined),-100*,11%,11%,-3%,-7%
COC(=O)c1cccc(NC(=O)CCc2ccccc2)c1,-28,-5%,7%,25µM*,25µM*
O[C@@H]1[C@@H](OCc2ccccc2)OC[C@H](O)[C@@H]1O,.,-6%[7.66 µM],.,0%[13.5 µM],-2%
CCCCC/C=C\C\C=C/C=C/C=C/[C@@H](SC[C@H](N)C(=O)O)[C@@H](O)CCCC(=O)O,.,.,.,10%,.
Cc1cc2c(N)cccc2nn1,27,-12%,10%,4µM*,-23%
CCc1ccc(CN(Cc2ccco2)c2cnc(S(C)(=O)=O)nc2C(=O)Nc2ccc(C)c(Cl)c2)cc1,.,.,21%[46 µM],.,.
CC(C)Cn1cc(NC(=O)N2CCN(c3ccccc3F)CC2)c2ccccc2c1=O,.,.,-11%[46 µM],.,.
CCN(CC(=O)NCc1cccs1)C(=O)c1ccc(S(=O)(=O)N(C)C)cc1,.,6%,-6%[46 µM],-10%,.
SMILES,PNC assembly inh,KinaseGlo FLuc,Lamin A splicing,ALDH1A1 block,HPGD block
COc1ccccc1N1CCN(S(=O)(=O)c2ccc(F)c(C(=O)Nc3ccc(C)c(F)c3)c2)CC1,.,.,-5%[46 µM],.,.
Cc1nc2ccccc2c(=O)n1/N=C/c1ccc(N(C)C)cc1,-13,-5%,-5%,16µM*,-6%
CCc1cc2c(=O)c(-c3ccc4c(c3)OCCO4)coc2cc1OS(C)(=O)=O,13,1%,?,?,-23%
COc1ccc(C2C=C(C34CC5CC(CC(C5)C3)C4)NC(=S)N2)cc1 (centres undefined),0,0%,?,4µM*,0%
CSc1ccccc1N=CC1=C(O)CC(C)(C)CC1=O,-100*,3%,-4%,2µM*,-30%
C=CCN1C(=O)/C(=C2\SC(N3CCOCC3)=NC2=O)c2cc(Br)ccc21,-28,-5%,-13%,3.5µM*,-15%
C=CC[C@@H](C(=O)O)c1ccccc1,.,-3%[7.66 µM],.,3%[13.5 µM],-9%
C[C@@]1(CCOCc2ccccc2)NC(=O)NC1=O,.,-2%[7.66 µM],.,17%[13.5 µM],-3%
COc1ccc(NC(=O)Cn2c(=O)oc3cc(S(=O)(=O)N4CCCCC4C)ccc32)cc1 (centres undefined),.,.,21%[46 µM],.,.
COC(=O)C1=C(C)NC(=S)N(C(C)=O)C1c1ccccc1 (centres undefined),-10,8%,-4%,25µM*,-6%
O=C1OC(c2ccccc2)=C/C1=C/N1CCCCC1,19,-5%,29%,10µM*,?
Cc1ccc(/C=c2\sc3nc(-c4ccco4)nn3c2=O)o1,?,-8%,-3%,3.5µM*,18µM*
CC(C)(C)c1csc(NC(=O)Cn2cnc3ccccc3c2=O)n1,-25,-1%,3%,13µM*,20µM*
Fc1ccc(-n2[nH]nnc2=S)cc1N1CCCC1,-19,1%,3%,14µM*,18µM*
Cc1ccc(CCNC(=O)CN(C)S(=O)(=O)c2ccc3c(c2)c(=O)n(C)c(=O)n3C)cc1,1,4%,-2%,13µM*,-15%
Cc1ccccc1N/N=C1\CCCNC1=O,5,-8%,-3%,10µM*,22µM*
CCC1S/C(=N\S(=O)(=O)c2cccs2)N(C2CCCCC2)C1=O (centres undefined),35,-3%,7%,7.9µM*,-8%
Cc1ccc(Nc2nc(CSc3nnc(-c4ccccc4C)n3C)cs2)cc1,-107*,.,-23%,?,.
COc1ccccc1NC1SC(=O)N(c2ccccc2)C1=O (centres undefined),40,-7%,?,5µM*,-8%
COc1ccc(C(=O)NCCSc2ccc(C)cc2)cc1,-13,-2%,0%,10µM*,-13%
CC(=O)Nc1ccc(S(=O)(=O)NCc2ccc3c(c2)cc(C)n3C)cc1,2,0%,-12%,?,-5%
COc1ccc(CNc2ncnc3c2nc2n3CCCC2)cc1,.,.,12%[46 µM],.,.
COc1ccc(CCNC(=O)c2ccncc2)cc1OC,31,1%,-14%,4%,-9%
COC(=O)c1ccc(C2CC(=O)Nc3c2c(C)nn3-c2nc(C)cc(C)n2)cc1 (centres undefined),.,.,-1%[46 µM],.,.
Cc1ccc(C)c(NS(=O)(=O)c2ccc(OCC(=O)NCc3ccco3)cc2)c1,-90*,4%,-7%,?,-9%
O=C(CSc1nc2ccccc2c(=O)n1Cc1ccco1)c1ccc(F)cc1,-2,-3%,?,11µM*,-30%
CC1CCC(NC(=O)c2ccc3c(c2)N(Cc2cccc(Cl)c2)C(=O)c2ccccc2S3(=O)=O)CC1 (centres undefined),.,.,13%[46 µM],.,.
CO[C@]12CC(COC(=O)c3cncc(Br)c3)CN(C)[C@@H]1Cc1cn(C)c3cccc2c13 (some centres undefined),.,0%,.,2%,-2%
Cc1ccccc1N1CCN(C2=NC(=O)/C(=C\c3cccs3)S2)CC1,21,-2%,?,16µM*,25µM*
CC(=O)OCCC(C)CCC=C(C)C (centres undefined),.,-3%,5%,-8%,-10%
